This is an account of results in PubChem BioAssay AID463075 (University of Pittsburgh Molecular Library Screening Center, 2010).

The campaign covered roughly 220,000 compounds. About 150 (0.068%) were called active.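 Rule for the calls: active = activation, meaning protection from cell death, of at least 50% relative to plate controls; inactive = activation below 50%.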 For the sample, actives were picked, then their nearest neighbours and some compounds at random.

A short description of this assay: inhibitors of TNF-alpha triggered necroptosis, primary screen, cell-based, Jurkat FADD-/-, single concentration (AID 463075).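 Note: necroptosis triggered by 40 ng/mL TNF-alpha added together with compound.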 Conditions: Jurkat FADD-/- TNF necroptosis rescue, ATP luminescence, 24 h; at 10 µM; hits give high values; 0 = TNF only, 100 = no-TNF cells.
As for `Cc1cccc(N2CCN(C(=O)/C=C/c3ccco3)CC2)c1C`, the activation (protection from cell death) is -4.02% (inactive).
For `O=C(N/N=C1\CCSC1)c1cc(Cl)ccc1O` the value was -0.00524% (inactive); for `O=C(Nc1ccn(Cc2ccccc2)n1)c1cccc(F)c1`, 3.16% (inactive).
For `FC(F)(F)c1cc(C(F)(F)F)c2ccc(N3CCN(c4ccccc4)CC3)nc2n1` the value was -0.212% (inactive); for `Cc1nc(-c2ccccc2)cn2c1nc1ccccc12`, 0.981% (inactive); for `C=CCNC(=O)c1cc2nc(C3CC3)cc(C(F)F)n2n1`, 0.00242% (inactive).
With `O=C(CS(=O)(=O)c1ccc(C(F)(F)F)cn1)NNC(=O)c1ccccc1` the figure was -0.488% (inactive).
Consider `Cn1c(S(=O)(=O)O)nc2ccccc21`, for which the activation (protection from cell death) is 1.18% (inactive).
With `COc1cc(C=O)ccc1Oc1nnnn1-c1ccccc1` the figure was -3.04% (inactive).
For `CCc1cc(CNC(=O)CC2C(=O)NCCN2Cc2ccccc2C(F)(F)F)on1` (stereo unspecified) the value was 1.76% (inactive); for `Cc1ccc2nc(SC(C)C(=O)NCc3ccco3)[nH]c2c1` (stereo unspecified), -0.614% (inactive).
For `COc1cc(OC)cc(/C(N)=N/O)c1` the value was 4.62% (inactive); for `O=C(Cc1ccccc1)N1N=C(c2ccncc2)CC1(O)C(F)(F)F` (stereo unspecified), -1.22% (inactive); for `O=C(Cc1c(F)cccc1Cl)Nc1ccc(-n2cnnn2)cc1`, 0.184% (inactive).
Regarding `OCC1(CCc2ccccc2)CCN(Cc2ccc3nsnc3c2)CC1`, the activation (protection from cell death) is 1.53% (inactive).
With `Cc1ccc(C2NC(=S)NC3=C2N2CCC3CC2)cc1` (stereo unspecified) the figure was 1.6% (inactive).
For `CCCCN(C)CCNC(=O)CSCc1ccc(C)cc1` the value was 1.41% (inactive); for `O=C1OCC2=C1C(c1ccccc1)CC(=O)N2c1cccc(F)c1` (stereo unspecified), -0.757% (inactive).
With `CC(=O)Nc1nc2c(s1)C(=O)NCC(C)(C)C2` the figure was 0.16% (inactive); with `C=C1C2C[C@H](O)C(C)(C)[C@@]2(O)[C@H](O)C[C@]23C[C@@](C)(O)[C@H](CC[C@H]12)[C@H]3O` (stereo partly specified), 1.07% (inactive).
In the case of `CCN(CC)CCNC(=O)c1ccc(NC(=O)c2c(F)cccc2Cl)cc1`, the activation (protection from cell death) is -0.132% (inactive).
For `CCN(C(=O)COc1cccnc1[N+](=O)[O-])C1CCS(=O)(=O)C1` (stereo unspecified) the value was 0.598% (inactive).
As to `CCOC(=O)c1cc(Sc2ccccc2N)cc(C(=O)OCC)n1`, the activation (protection from cell death) is 0.0548% (inactive).
With `Cc1ccc(NC(=O)c2cccs2)cc1S(=O)(=O)N(C)C` the figure was 1.75% (inactive); with `Oc1ccccc1C=NC1CCCCC1N=Cc1ccccc1O` (stereo unspecified), 0.233% (inactive); with `Cc1ccc(O)c(-c2cc(C(=O)NCc3ccccc3)[nH]n2)c1`, -18.4% (inactive).
With `Cc1nnc(NCCO)c2ccccc12` the figure was 2% (inactive).
For `Cc1cc(C(=O)COC(=O)C2CC2)c(C)n1-c1ccc(F)cc1` the value was -0.153% (inactive); for `Cc1cc([N+](=O)[O-])nn1CC(=O)Nc1ccc(Cc2ccncc2)cc1`, 3.27% (inactive).
As for `COc1ccc(OCc2cn3c(C)cc(C)nc3n2)cc1`, the activation (protection from cell death) is 1.17% (inactive).
Consider `COC(=O)c1ccc(NC(=O)CSc2nncc3ccc(OC)c(OC)c23)cc1`, for which the activation (protection from cell death) was -0.335% (inactive).
With `Cc1ccc(S(=O)(=O)N(C)C)cc1NC(=O)COC(=O)c1c(C)noc1C` the figure was 0.89% (inactive); with `Oc1ccc(/C=N/Nc2ccc(C(F)(F)F)cn2)cc1O`, 30.8% (inactive).
On to `O=c1ccnc(Nc2ccc(Cl)cc2)[nH]1`, for which the activation (protection from cell death) is 2.1% (inactive).
With `CCCc1cc(=S)n2c([nH]c3ccccc32)c1C#N` the figure was -1.86% (inactive); with `C[C@@H]1C[C@@H]2O[C@H]2/C=C\C=C\C(=O)Cc2c(Cl)c(O)cc(O)c2C(=O)O1`, 36.6% (inactive); with `CCOC(=O)/C(=N\Nc1cc(Cl)ccc1Cl)N1CCN(C)CC1`, 7.63% (inactive).
For `Cc1cc([N+](=O)[O-])nn1Cc1ccc(F)cc1` the value was 76.6% (active).
For `CNC(=O)c1nnc(Cc2ccc(Cl)cc2)o1` the value was 5.11% (inactive); for `CC(C)Cc1ccc(C(C)C(=N)N)cc1` (stereo unspecified), 0.316% (inactive); for `O=c1cc(N2CCCCC2)c(-c2ccccc2)nn1Cc1cccc(F)c1`, -0.813% (inactive).
Consider `CN(C)Cc1ccc(F)cc1Sc1cc(Cl)ccc1Cl`, for which the activation (protection from cell death) is 0.603% (inactive).
With `CCN1C(=O)/C(=C2/Sc3ccc(OC)cc3N2C)SC1=Nc1ccc(C)cc1` the figure was -1.29% (inactive); with `Cc1cc(=O)oc2cc(OCC3CC(c4ccccc4Cl)=NO3)ccc12` (stereo unspecified), -15.7% (inactive); with `Cc1cccc(C(=O)N2CCc3c([nH]c4ccccc34)C2CC(C)C)n1` (stereo unspecified), 1.18% (inactive).
With `CCc1cccc(CC)c1NC(=S)Nc1ccc2cn[nH]c2c1` the figure was -5.25% (inactive).
Consider `O=[N+]([O-])c1ccc(N/N=C2/CCCCC2c2ccccn2)c([N+](=O)[O-])c1` (stereo unspecified), for which the activation (protection from cell death) was 2.74% (inactive).
For `COC(=O)COc1cccc2c(=O)n(CC(=O)NCc3ccccc3)ccc12` the value was -12.7% (inactive); for `CCOC(=O)CNC(=O)N1c2ccccc2Sc2ccccc21`, -1.84% (inactive); for `O=C(Cc1cccc2ccccc12)NNC(=O)Nc1ccc(Cl)cc1`, 7.05% (inactive).
With `COc1cc(OC)cc(C(=O)NC2CCN(C(=O)N3c4ccccc4Sc4ccccc43)CC2)c1` the figure was -2.58% (inactive); with `O=C1CC(c2ccccc2)C(=O)N1c1cccc(O)c1` (stereo unspecified), 52% (active).
With `CN(C)CCCn1c(SCCN2C(=O)c3ccccc3C2=O)nc2ccccc2c1=O` the figure was 0.858% (inactive); with `Cn1nccc1NC(=O)Nc1ccc(OC(F)(F)F)cc1`, 2.9% (inactive).
Regarding `CN(C)CCNC(=O)/C(=C/c1cccc([N+](=O)[O-])c1)NC(=O)c1ccccc1`, the activation (protection from cell death) is 2.51% (inactive).
For `C/C(CC(C)C)=N\Oc1nc(C)cc(C)n1` the value was 1.02% (inactive).
For `NS(=O)(=O)c1ccc(NC(=S)NC(=O)c2cccc(Br)c2)cc1` the value was -0.737% (inactive).
For `CCCN=C1NC(=O)C(CC(=O)NCCc2ccc(OC)c(OC)c2)S1` (stereo unspecified) the value was 1.06% (inactive); for `O=C(NCCCCCCCCCNC(=O)C(F)(F)F)C(F)(F)F`, -0.812% (inactive).
For `COC(=O)c1ccc(Cc2ccccc2)o1`, the activation (protection from cell death) is 55.2% (active).
With `Cc1ccc(NC(=O)c2ccc(Oc3ncccn3)cc2)cc1`, the activation (protection from cell death) is -0.146% (inactive).
For `Cc1nnsc1C(=O)N/N=C/c1ccccc1Cl` the value was 3.7% (inactive); for `CN(C)c1ccc(-n2cccc2/C=N/n2cnnc2)cc1`, 1.75% (inactive).
With `CNC(=O)c1c(NC(NC(=O)c2ccco2)C(=O)c2ccc(Cl)cc2)sc2c1CCCC2` (stereo unspecified) the figure was 0.421% (inactive); with `COc1ccc(-n2c(C)nc3c(cnn3-c3ccccc3)c2=O)cc1`, -4.93% (inactive); with `COc1ccc(NC(=S)N2N=CCC2c2ccccc2)cc1` (stereo unspecified), 87.5% (active).
In the case of `C=CCCN(Cc1ccccc1)S(=O)(=O)c1ccccc1Br`, the activation (protection from cell death) was -2.9% (inactive).
With `CCOc1ccc(NC(=O)C2CC(=O)N=C(N)S2)cc1` (stereo unspecified) the figure was 0.442% (inactive); with `CCn1c(SCC(=O)Nc2sc(C)c(C)c2C#N)nnc1C1CC1`, 4.46% (inactive).
With `CCCCCCCNc1nc(Cl)nc(NCCO)n1` the figure was 5.58% (inactive); with `COc1cccc(OCCCN2CCCCCC2)c1`, 1.03% (inactive); with `CCC1CO/C(=C(\C(=C(Cl)Cl)N2CCOCC2)[N+](=O)[O-])N1` (stereo unspecified), 0.241% (inactive).
For `CCn1cc(C(=O)Nc2cc(C)ccc2C)c(=O)c2ccc(C)nc21` the value was 0.491% (inactive); for `O=C(CSc1nnc(-c2ccncc2)o1)NCc1ccc(Cl)cc1`, 3.12% (inactive).
On to `COC(=O)c1ccc(CN(c2ccccc2OC)S(=O)(=O)c2cccs2)o1`, for which the activation (protection from cell death) was 0.0719% (inactive).
For `CN(C(=O)c1c(Cl)cnn1C)C12CC3CC(CC(C3)C1)C2` the value was -0.801% (inactive); for `Cc1ccc(S(=O)(=O)NCCc2nnc3ccc(SCc4cccnc4)nn23)cc1`, -0.101% (inactive).
Regarding `Cc1nn(C)c(C)c1S(=O)(=O)N1CCC(CO)(Cc2ccc(Cl)cc2)CC1`, the activation (protection from cell death) was -0.682% (inactive).
For `Cc1nnc(Nc2ccccc2F)s1` the value was 0.78% (inactive).
With `C=C(C)COc1ccc(-c2nc(N)ncc2-c2ccccc2OC)c(O)c1` the figure was 1.21% (inactive); with `COc1ccc(C(=S)Nc2ccccc2)cc1`, -4.07% (inactive); with `Cc1ccc(S(=O)(=O)/N=C(/NC(=S)Nc2c(C)n(C)n(-c3ccccc3)c2=O)c2ccccc2)cc1`, 0.616% (inactive).
With `CC1COc2ccccc2N1S(=O)(=O)c1ccccc1` (stereo unspecified) the figure was -0.217% (inactive); with `CC(NC(=S)NNS(=O)(=O)c1ccc(C(C)(C)C)cc1)c1ccccc1` (stereo unspecified), 5.41% (inactive).
Take `CCCC(=O)n1nc(NCc2ccc(OC)cc2)nc1NCc1ccc(OC)cc1`: the activation (protection from cell death) was 2.21% (inactive).
With `Clc1ncn(CCOc2ccccc2)c1Cl` the figure was 3.48% (inactive); with `COc1cc2nc(Cl)nc(NCCO)c2cc1OC`, -0.0465% (inactive).
For `C/C(=N\N=C(N)N)c1ccc(Cl)cc1` the value was 2.76% (inactive); for `CCOC(=O)CN(C(=O)COc1nc(-c2ccccc2)cc(C)c1C#N)c1ccc(F)cc1`, 0.588% (inactive).
For `CC(C)CCN1C(=O)c2ccc(C(=O)Nc3cccc(S(N)(=O)=O)c3)cc2C1=O` the value was -1.31% (inactive).
Regarding `Cc1n[nH]c(=O)nc1N/N=C/c1cccs1`, the activation (protection from cell death) is -6.4% (inactive).
For `CC(C)N(C(=O)Cn1cc(SCC(=O)N2CCCC2)c2ccccc21)C(C)C` the value was 1.35% (inactive); for `O=C(O)c1ccccc1-c1ccccc1C(=O)NCc1cccnc1`, 0.395% (inactive); for `Cc1nc2ccccc2nc(=O)c1NNc1ccc([N+](=O)[O-])cc1`, 3.59% (inactive).
For `CCNc1ccc(C(=O)OCC(=O)N2c3ccccc3NC(=O)C2(C)C)cc1[N+](=O)[O-]` the value was 1.58% (inactive); for `CC(C)CCN1NC2(CCC(C)CC2)NC1=S` (stereo unspecified), -1.55% (inactive).
